This note sets out measurements from publication PMC7862700, “An all-to-all approach to the identification of sequence-specific readers for epigenetic DNA modifications on cytosine”.

Holding throughout (experiment): DAPPL (digital affinity profiling via proximity ligation, sequencing); 10 mM Tris-HCl pH 7.5, 50 mM NaCl, 1 mM DTT, 4% glycerol, room temperature, 30 min; GST-TFs on glutathione beads, 16-mer random dsDNA library, 0.1% formaldehyde crosslink after washing; high values mean tight binding
One assay addresses T1, FLI1 (Homo sapiens, UniProt Q01543 1-452).
T1 sequence: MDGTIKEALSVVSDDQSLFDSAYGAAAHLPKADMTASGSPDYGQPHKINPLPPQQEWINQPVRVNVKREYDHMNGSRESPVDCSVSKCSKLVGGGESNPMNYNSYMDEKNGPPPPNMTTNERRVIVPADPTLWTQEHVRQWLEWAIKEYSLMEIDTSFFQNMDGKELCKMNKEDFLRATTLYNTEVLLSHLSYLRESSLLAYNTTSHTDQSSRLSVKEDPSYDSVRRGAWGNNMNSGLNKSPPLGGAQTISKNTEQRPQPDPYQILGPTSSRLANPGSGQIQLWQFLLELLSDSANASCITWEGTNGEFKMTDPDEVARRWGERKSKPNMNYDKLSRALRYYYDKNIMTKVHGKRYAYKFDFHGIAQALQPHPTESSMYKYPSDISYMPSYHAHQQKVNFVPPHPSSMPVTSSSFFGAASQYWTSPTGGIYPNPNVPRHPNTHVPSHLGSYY
To be noted: protein: recombinant; tags: N-terminal GST; dsDNA, one strand shown. In a few lines: (§1)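 Binding signal is given per hexamer as its read frequency for a factor divided by its frequency in the tag-only sample. GST-fused human transcription factors were expressed in yeast, captured on glutathione beads, barcoded with DNA and pooled with that sample, then incubated with 200 nmole of a 16-mer random double-stranded DNA library in Tris/NaCl/DTT/glycerol buffer for 30 min at room temperature. The pools were then washed, crosslinked, proximity-ligated, amplified by PCR and sequenced on an Illumina NextSeq500.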

The target in another assay is T2, ELK1 (Homo sapiens, UniProt P19419 1-428).
T2 sequence: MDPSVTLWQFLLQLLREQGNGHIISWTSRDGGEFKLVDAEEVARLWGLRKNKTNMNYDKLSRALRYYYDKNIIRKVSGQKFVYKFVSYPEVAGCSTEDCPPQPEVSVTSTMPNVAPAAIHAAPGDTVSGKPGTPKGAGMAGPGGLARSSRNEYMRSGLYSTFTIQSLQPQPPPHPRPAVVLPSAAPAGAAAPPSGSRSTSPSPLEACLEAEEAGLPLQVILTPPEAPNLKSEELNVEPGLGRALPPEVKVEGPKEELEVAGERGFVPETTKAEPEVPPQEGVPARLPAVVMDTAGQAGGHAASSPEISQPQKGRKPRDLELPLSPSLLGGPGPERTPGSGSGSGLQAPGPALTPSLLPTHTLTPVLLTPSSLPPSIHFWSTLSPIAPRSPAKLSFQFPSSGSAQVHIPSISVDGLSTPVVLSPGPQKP
The following applies: protein: recombinant; tags: N-terminal GST; dsDNA, one strand shown. The method, boiled down:
as §1

The target in another assay is T3, GABPA (Homo sapiens, UniProt Q06546 1-454).
T3 sequence: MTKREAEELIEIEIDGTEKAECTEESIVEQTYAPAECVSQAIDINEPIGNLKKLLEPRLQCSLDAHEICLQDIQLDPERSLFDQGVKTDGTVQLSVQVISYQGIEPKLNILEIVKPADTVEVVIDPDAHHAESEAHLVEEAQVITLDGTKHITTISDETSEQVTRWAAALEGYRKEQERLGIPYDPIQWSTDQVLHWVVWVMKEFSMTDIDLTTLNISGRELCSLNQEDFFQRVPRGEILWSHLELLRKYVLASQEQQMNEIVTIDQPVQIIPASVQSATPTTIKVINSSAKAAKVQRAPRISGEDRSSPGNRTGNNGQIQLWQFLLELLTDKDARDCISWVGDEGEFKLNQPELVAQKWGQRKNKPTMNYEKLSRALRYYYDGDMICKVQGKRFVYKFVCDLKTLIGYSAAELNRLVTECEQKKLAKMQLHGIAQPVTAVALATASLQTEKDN
The following applies: protein: recombinant; tags: N-terminal GST; dsDNA, one strand shown. The method, boiled down: as §1

A further assay deals with ELF1 (Homo sapiens, UniProt P32519 1-619). To be noted: protein: recombinant; tags: N-terminal GST; dsDNA, one strand shown. In a few lines:
as §1

A further assay deals with T4, EHF (Homo sapiens, UniProt Q9NZC4 1-300).
T4 sequence: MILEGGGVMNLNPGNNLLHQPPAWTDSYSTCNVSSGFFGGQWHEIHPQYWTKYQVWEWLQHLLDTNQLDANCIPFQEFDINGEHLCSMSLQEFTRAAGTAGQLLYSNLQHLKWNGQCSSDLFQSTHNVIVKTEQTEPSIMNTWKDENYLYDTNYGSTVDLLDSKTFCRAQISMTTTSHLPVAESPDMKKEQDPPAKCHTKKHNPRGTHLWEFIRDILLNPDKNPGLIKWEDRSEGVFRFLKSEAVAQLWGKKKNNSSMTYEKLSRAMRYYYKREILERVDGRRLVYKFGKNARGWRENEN
To be noted: protein: recombinant; tags: N-terminal GST; dsDNA, one strand shown. The method, boiled down:
as §1

The target of the next assay is SPI1 (Homo sapiens, UniProt P17947 1-270). To be noted: protein: recombinant; tags: N-terminal GST; dsDNA, one strand shown. In a few lines: as §1
The next assay has as its target SPIB (Homo sapiens, UniProt Q01892 1-262). To be noted: protein: recombinant; tags: N-terminal GST; dsDNA, one strand shown. The method, boiled down: as §1
Another assay has as its target T5, ELK3 (Homo sapiens, UniProt P41970 1-407).
T5 sequence: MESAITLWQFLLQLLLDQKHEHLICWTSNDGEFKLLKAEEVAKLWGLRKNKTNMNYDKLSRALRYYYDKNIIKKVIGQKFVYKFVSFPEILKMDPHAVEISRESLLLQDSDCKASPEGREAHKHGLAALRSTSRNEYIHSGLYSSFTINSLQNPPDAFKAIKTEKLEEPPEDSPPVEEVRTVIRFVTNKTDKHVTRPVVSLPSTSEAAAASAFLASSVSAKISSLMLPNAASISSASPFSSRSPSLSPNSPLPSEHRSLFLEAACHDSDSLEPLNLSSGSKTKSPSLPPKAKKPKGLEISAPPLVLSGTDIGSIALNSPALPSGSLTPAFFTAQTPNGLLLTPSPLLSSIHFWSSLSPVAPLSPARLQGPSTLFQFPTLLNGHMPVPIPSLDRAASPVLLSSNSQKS
The following applies: protein: recombinant; tags: N-terminal GST; dsDNA, one strand shown. In a few lines:
as §1

The next assay addresses ETV5 (Homo sapiens, UniProt P41161 1-510). To be noted: protein: recombinant; tags: N-terminal GST; dsDNA, one strand shown. The method, boiled down:
as §1

A further assay addresses HSF1 (Homo sapiens, UniProt Q00613 1-529). The following applies: protein: recombinant; tags: N-terminal GST; chain copies: 3; dsDNA, one strand shown. The method, boiled down:
as §1

For the next assay, the target named is ELF4 (Homo sapiens, UniProt Q99607 1-663). To be noted: protein: recombinant; tags: N-terminal GST; dsDNA, one strand shown. In a few lines:
as §1

The target of the next assay is T6, ELK4 (Homo sapiens, UniProt P28324-2 1-405).
T6 sequence: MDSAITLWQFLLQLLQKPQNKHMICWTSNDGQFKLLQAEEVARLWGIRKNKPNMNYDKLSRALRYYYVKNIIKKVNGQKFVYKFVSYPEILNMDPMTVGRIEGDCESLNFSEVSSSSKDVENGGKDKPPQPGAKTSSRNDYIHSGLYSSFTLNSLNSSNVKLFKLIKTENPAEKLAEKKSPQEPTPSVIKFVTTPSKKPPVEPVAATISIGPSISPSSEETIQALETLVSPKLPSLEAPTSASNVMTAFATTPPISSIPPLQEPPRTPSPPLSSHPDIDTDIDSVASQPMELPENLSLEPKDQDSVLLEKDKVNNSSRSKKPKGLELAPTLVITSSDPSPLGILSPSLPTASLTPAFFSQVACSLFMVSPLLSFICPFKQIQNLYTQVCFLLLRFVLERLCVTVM
To be noted: protein: recombinant; tags: N-terminal GST; dsDNA, one strand shown. In a few lines:
as §1

The target of a further assay is T7, ERG (Homo sapiens, UniProt P11308 1-479).
T7 sequence: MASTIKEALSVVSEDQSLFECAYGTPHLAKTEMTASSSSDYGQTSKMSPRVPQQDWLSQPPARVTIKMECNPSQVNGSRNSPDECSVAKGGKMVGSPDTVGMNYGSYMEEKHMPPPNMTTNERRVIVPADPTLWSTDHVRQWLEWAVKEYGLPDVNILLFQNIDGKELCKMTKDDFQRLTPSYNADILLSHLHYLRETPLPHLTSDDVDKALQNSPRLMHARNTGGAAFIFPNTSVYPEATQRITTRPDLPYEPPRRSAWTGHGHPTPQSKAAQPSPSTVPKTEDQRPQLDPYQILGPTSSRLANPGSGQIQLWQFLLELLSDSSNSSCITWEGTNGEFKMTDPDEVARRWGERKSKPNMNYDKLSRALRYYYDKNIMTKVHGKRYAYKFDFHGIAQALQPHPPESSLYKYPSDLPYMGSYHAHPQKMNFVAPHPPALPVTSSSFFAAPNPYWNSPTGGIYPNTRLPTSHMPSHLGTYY
To be noted: protein: recombinant; tags: N-terminal GST; dsDNA, one strand shown. The method, boiled down: as §1

The target in the next assay is T8, FEV (Homo sapiens, UniProt Q99581 1-238).
T8 sequence: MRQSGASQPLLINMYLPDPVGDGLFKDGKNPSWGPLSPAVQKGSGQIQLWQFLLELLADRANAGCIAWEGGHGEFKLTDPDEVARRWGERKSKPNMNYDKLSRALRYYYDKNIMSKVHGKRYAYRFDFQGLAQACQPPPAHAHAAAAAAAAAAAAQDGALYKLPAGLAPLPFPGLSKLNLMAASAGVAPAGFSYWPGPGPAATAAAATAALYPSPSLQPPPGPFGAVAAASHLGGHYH
To be noted: protein: recombinant; tags: N-terminal GST; dsDNA, one strand shown. The method, boiled down: as §1

A further assay deals with T9, ELF3 (Homo sapiens, UniProt P78545 1-371).
T9 sequence: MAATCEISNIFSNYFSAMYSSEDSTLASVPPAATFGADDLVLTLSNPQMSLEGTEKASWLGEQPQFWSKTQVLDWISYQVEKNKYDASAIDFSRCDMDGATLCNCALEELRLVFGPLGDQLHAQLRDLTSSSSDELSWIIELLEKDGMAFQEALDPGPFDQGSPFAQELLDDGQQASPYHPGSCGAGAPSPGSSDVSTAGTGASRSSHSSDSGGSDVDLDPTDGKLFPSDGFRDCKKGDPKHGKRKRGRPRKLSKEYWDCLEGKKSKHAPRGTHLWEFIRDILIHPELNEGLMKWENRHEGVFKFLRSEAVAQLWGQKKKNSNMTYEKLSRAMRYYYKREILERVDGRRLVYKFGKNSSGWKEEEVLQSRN
To be noted: protein: recombinant; tags: N-terminal GST; dsDNA, one strand shown. In a few lines: as §1

For a further assay, the target named is ETV1 (Homo sapiens, UniProt P50549 1-477). The following applies: protein: recombinant; tags: N-terminal GST; dsDNA, one strand shown. The method, boiled down:
as §1

Sequence of ELF1 (P32519 whole entry): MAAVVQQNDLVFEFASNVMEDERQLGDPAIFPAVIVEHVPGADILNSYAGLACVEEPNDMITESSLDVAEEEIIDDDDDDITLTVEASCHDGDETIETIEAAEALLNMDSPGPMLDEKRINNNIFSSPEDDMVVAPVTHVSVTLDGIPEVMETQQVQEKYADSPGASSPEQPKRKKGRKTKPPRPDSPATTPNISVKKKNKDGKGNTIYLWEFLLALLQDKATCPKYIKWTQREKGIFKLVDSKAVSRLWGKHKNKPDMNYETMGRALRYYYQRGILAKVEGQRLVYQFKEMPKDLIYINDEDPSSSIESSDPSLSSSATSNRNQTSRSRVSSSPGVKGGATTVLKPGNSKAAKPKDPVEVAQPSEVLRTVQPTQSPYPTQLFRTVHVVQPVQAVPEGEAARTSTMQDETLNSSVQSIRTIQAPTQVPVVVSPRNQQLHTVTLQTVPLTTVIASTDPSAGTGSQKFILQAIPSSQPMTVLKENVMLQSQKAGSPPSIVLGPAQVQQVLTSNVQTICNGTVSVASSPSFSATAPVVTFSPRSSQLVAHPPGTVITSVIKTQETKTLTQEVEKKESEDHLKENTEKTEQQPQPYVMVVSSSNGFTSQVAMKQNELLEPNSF
Sequence of SPIB (Q01892 whole entry): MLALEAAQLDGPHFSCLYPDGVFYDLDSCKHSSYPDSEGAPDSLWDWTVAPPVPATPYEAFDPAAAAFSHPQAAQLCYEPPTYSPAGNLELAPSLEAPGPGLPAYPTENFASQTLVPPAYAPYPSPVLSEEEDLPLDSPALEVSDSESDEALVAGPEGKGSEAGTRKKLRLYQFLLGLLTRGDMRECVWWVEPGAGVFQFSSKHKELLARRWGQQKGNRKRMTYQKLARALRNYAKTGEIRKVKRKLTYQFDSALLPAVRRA
Sequence of ELF4 (Q99607 whole entry): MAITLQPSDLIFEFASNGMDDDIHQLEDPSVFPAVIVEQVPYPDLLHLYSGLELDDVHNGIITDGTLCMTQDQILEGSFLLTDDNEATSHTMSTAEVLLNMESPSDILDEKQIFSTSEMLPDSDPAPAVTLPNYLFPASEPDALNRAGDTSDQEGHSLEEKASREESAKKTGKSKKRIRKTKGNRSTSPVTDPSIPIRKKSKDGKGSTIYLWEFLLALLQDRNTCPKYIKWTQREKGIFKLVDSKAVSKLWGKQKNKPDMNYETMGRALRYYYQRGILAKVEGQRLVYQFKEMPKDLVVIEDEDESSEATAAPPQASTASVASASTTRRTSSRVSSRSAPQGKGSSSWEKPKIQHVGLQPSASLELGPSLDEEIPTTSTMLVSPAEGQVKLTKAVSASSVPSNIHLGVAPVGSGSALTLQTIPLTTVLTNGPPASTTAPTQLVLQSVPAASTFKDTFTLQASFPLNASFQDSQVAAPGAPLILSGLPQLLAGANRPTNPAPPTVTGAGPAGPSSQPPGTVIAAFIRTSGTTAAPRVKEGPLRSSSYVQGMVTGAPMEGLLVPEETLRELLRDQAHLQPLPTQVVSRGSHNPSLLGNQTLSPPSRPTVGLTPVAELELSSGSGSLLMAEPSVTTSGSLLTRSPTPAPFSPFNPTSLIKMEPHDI
Sequence of HSF1 (Q00613 whole entry): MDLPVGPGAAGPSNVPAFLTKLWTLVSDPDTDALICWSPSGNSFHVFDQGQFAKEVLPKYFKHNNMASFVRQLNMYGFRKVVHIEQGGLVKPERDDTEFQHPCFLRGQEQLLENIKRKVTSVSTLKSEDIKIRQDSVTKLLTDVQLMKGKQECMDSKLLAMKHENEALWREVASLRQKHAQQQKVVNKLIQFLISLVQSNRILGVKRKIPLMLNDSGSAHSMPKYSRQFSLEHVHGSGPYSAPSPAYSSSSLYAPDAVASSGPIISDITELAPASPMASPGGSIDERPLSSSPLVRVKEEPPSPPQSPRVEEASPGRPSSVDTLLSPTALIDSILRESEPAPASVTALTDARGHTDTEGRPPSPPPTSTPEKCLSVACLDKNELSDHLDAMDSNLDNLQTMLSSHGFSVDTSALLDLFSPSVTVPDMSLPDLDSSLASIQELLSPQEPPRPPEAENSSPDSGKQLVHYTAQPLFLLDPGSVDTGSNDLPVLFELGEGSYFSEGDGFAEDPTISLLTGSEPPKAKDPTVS
Sequence of ETV5 (P41161 whole entry): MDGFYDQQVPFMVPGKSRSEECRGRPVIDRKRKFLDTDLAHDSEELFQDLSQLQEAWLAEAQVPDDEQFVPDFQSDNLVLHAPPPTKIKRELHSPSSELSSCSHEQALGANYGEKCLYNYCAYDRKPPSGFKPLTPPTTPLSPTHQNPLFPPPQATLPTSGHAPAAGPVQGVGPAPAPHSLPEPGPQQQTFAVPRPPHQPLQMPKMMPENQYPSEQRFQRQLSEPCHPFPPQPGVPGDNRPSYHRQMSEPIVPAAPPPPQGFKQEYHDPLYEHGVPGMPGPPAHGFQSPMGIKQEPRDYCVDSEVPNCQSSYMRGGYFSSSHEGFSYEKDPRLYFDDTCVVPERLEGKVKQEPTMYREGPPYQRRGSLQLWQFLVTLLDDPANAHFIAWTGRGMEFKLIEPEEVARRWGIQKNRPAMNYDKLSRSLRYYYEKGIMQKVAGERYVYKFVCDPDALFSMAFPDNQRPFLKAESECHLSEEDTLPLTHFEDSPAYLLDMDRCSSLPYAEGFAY
Sequence of ETV1 (P50549 whole entry): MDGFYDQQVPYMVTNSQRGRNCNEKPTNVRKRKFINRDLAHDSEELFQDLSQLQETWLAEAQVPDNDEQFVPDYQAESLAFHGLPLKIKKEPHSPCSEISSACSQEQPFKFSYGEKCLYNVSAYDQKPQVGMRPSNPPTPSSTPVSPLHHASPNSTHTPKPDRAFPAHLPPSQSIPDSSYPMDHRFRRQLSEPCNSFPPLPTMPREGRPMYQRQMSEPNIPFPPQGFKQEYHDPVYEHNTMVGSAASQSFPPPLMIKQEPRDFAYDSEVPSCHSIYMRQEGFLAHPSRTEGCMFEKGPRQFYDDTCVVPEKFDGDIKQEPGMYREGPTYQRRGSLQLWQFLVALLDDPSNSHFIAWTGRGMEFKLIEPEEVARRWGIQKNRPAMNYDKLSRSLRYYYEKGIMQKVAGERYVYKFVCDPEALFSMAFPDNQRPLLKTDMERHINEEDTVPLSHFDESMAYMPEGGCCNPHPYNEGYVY

With CGATGA, the binding signal was 1.01 fold enrichment (6-mer frequency, TF over GST control) with FLI1; 1.09 fold enrichment (6-mer frequency, TF over GST control) with ELK1; 1.05 fold enrichment (6-mer frequency, TF over GST control) with GABPA; 1.11 fold enrichment (6-mer frequency, TF over GST control) with ELF1; 1.08 fold enrichment (6-mer frequency, TF over GST control) with EHF; 1.06 fold enrichment (6-mer frequency, TF over GST control) with SPI1. The binding signal with SPIB was 1.01 fold enrichment (6-mer frequency, TF over GST control); in the assay with ELK3 it was 1.09 fold enrichment (6-mer frequency, TF over GST control); with ETV5, 1.05 fold enrichment (6-mer frequency, TF over GST control); in the assay with HSF1, 1.02 fold enrichment (6-mer frequency, TF over GST control); with ELF4 it was 1.06 fold enrichment (6-mer frequency, TF over GST control); with ELK4 it was 1.01 fold enrichment (6-mer frequency, TF over GST control).
For the sequence GAATTG, the binding signal is 1.15 fold enrichment (6-mer frequency, TF over GST control) in the assay with FLI1; 1.12 fold enrichment (6-mer frequency, TF over GST control) with ELK1; 1.09 fold enrichment (6-mer frequency, TF over GST control) in the assay with GABPA; 1.1 fold enrichment (6-mer frequency, TF over GST control) with ERG; 1.11 fold enrichment (6-mer frequency, TF over GST control) in the assay with ELF1; 1.12 fold enrichment (6-mer frequency, TF over GST control) with EHF. Besides, the binding signal is 1.17 fold enrichment (6-mer frequency, TF over GST control) in the assay with SPI1; 1.21 fold enrichment (6-mer frequency, TF over GST control) in the assay with SPIB; 1.21 fold enrichment (6-mer frequency, TF over GST control) in the assay with ELK3; 1.11 fold enrichment (6-mer frequency, TF over GST control) with FEV; 1.18 fold enrichment (6-mer frequency, TF over GST control) with ETV5; 1.06 fold enrichment (6-mer frequency, TF over GST control) with HSF1. For the same sequence, the binding signal in the assay with ELF4 was 1.11 fold enrichment (6-mer frequency, TF over GST control); with ELK4 it was 1.04 fold enrichment (6-mer frequency, TF over GST control); in the assay with ELF3 it was 1.17 fold enrichment (6-mer frequency, TF over GST control); in the assay with ETV1, 1.15 fold enrichment (6-mer frequency, TF over GST control).
